Laboratory results: PubChem BioAssay (Tox21)
Several values for one entry are separate records, joined by “and”; a condition that tells them apart may be missing. Equal values may be shown once. Records with an inconclusive call do not appear. Where a call stands in place of a potency, no number is given. Where a structure was tested more than once in an assay, its records may differ in their call. Activity calls are given as the source filed them. The call rests on the fitted dose curve.

assay: qHTS assay to identify small molecule agonists of H2AX - cell viability counter screen (AID 1224847); details: CHO-K1 viability, CellTiter-Glo luminescence, 3 h; series mostly up to 154 µM; activity change, negative = cytotoxicity: at the top concentration; further: nearly all actives have a fitted effect of over 30% in size; on activity change, negative = cytotoxicity: top concentration of the series differs between compounds
Source text: National Center for Advancing Translational Sciences [NCATS]
NIH Chemical Genomics Center [NCGC]
U.S. Environmental Protection Agency [EPA]
National Institutes of Environmental Health Sciences [NIEHS]
National Toxicology Program [NTP]
U.S. Food and Drug Administration [FDA]
HTRF phospho-H2AX (Ser139) assay (Cisbio Bioassays, US) enables the quantitative detection of the histone variant H2AX when phosphorylated on serine 139. When double-stranded DNA breaks, either by ionizing radiation or endogenous physiological processes, H2AX becomes phosphorylated at Ser139. This phospho-Ser139 serves as a sensitive biomarker for the detection of such breaks, localizing the site of DNA repair. So, HTRF phospho-H2AX Ser139 is a pertinent assay to study genome stability, the cell cycle, DNA repair, and it serves as a biomarker for cancer, and to understand aging. Wild type CHO-K1 cells were used to identify the inducers of Phospho-H2AX Ser 139 from the Tox21 compound collections. Also cytotoxicity of the Tox21 10K compound library against the CHO-K1 cell line was tested by measuring the cell viability using CellTiter-Glo assay (Promega, Madison, WI).
Tox21 Assay Protocol Summary:
The CHO-K1 cells suspended in culture medium containing 10% FBS were dispensed at 1000 cells/ 3 ul/well in 1536-well white wall/solid bottom plates (Greiner Bio-One North America, NC) using a Multidrop Combi (Thermo Fisher Scientific Inc., Waltham, MA). After the assay plates were incubated at 37C overnight, 23 nl of compounds at 15 concentrations (from 5-48 columns) or positive control (from 1 to 4 columns) were transferred to the assay plates using a Pintool station (Wako, San Diego, CA) into each well resulting in a final DMSO concentration of 0.76%. After 3hr incubation at 37C, 3 uL/well CellTiter-Glo luminescent cell viability reagent (Promega Corporation, Madison, WI) was added using a Flying Reagent Dispenser (FRD) (Aurora Discovery, CA). After incubation at room temperature for 30 min, the luminescence intensity was read using a ViewLux plate reader (PerkinElmer, Waltham, MA).
Potency means the concentration at half of the fitted maximal effect.

SMILES | Potency | activity change, negative = cytotoxicity
COCCOCCOC | inactive | 
Oc1cccc(O)c1 | inactive | 
Nc1ccc(N=Nc2ccccc2)c(N)n1 | inactive | 
NC(=O)c1ccc([N+](=O)[O-])cc1Cl | inactive | 
O=c1c(-c2ccc(O)cc2)coc2cc(O)cc(O)c12 |  | 3.17% (inactive)
CCCCNC(=O)NS(=O)(=O)c1ccc(N)cc1 | inactive | 
O=C(O)Cc1cccc2ccccc12 | inactive | 
CC(C)CC(C)CC(O)CC(C)C (stereo not given) | inactive | 
CN(C)Cc1cc(CN(C)C)c(O)c(CN(C)C)c1 | inactive | 
CN(C)C=O | inactive | 
C/C=C/c1ccc(O)c(OC)c1 | inactive | 
COC(=O)c1ccc(C=O)cc1 | inactive | 
O=c1cc[nH]c(=O)[nH]1 | inactive | 
Cc1cnc(NC(=O)C2=C(O)c3ccccc3S(=O)(=O)N2C)s1 | inactive | 
Cn1cnc2c1c(=O)[nH]c(=O)n2C | inactive | 
COc1cc(C=O)ccc1O | inactive | 
CC(=O)/C=C/C1=C(C)CCCC1(C)C | inactive | 
Cc1c(N(C)C)c(=O)n(-c2ccccc2)n1C | inactive | 
NC(=O)OCC(COC(N)=O)c1ccccc1 | inactive | 
NC(=O)N/N=C/c1ccc([N+](=O)[O-])o1 | inactive | 

SMILES | Potency | activity change, negative = cytotoxicity
CCCCCCCCCCCCCCCCCC(=O)OCC(O)CO (stereo not given) | inactive | 
COc1ccccc1NC(=O)CC(C)=O | inactive | 
CC(O)COc1ccccc1 (stereo not given) | inactive | 
O=C(O)CN(CC(=O)O)CC(=O)O | inactive | 
CCOC(=O)C(C)(C)Oc1ccc(Cl)cc1 | inactive | 
CC(C)Cc1ccc(C(C)C(=O)O)cc1 (stereo not given) | inactive | 
C=C(C)C(N)=O | inactive | 
Cc1cccc(C)c1O | inactive | 
Nc1cccc(N)c1 | inactive | 
c1ccc2[nH]c(-c3cscn3)nc2c1 | inactive | 
NC(N)=NC(N)=NCCc1ccccc1 | inactive | 
CCCCCCCCCCCCCC(=O)OC(C)C | inactive | 
C#C[C@]1(O)CC[C@H]2[C@@H]3CCC4=CC(=O)CC[C@@H]4[C@H]3CC[C@@]21CC | inactive and 89.8 µM (active) | 
O=C(OCc1ccccc1)c1ccccc1 | inactive | 
CCCCOCCOCCSC#N | inactive | 
CC1(C)O[C@@H]2[C@@H](CO[C@@]3(COS(N)(=O)=O)OC(C)(C)O[C@@H]23)O1 | inactive | 
CCn1cc(C(=O)O)c(=O)c2ccc(C)nc21 | inactive | 
CO[C@H]1C=CO[C@@]2(C)Oc3c(C)c(O)c4c(O)c(c(/C=N/N5CCN(C)CC5)c(O)c4c3C2=O)NC(=O)/C(C)=C\C=C[C@H](C)[C@H](O)[C@@H](C)[C@@H](O)[C@@H](C)[C@H](OC(C)=O)[C@@H]1C | inactive | 
NCCNc1cccc2ccccc12 | inactive | 
COC(=O)C1CCC(C(=O)OC)CC1 (stereo not given) | inactive | 
